# From PubChem
# SRC1 inh – SRC1 coactivator transcriptional activity inhibitors, primary screen, cell-based, luminescence | Nuclear receptor coactivator 1 (Homo sapiens), Q15788 | HEK293 GAL4-SRC1 luciferase reporter | inhibition, % at 3.6 µM | 360,000 tested, 0.12% active;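 active means inhibition above the campaign mean plus 3 SD, with each screening campaign given its own cutoff, cut at about 60% in these data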;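 further: 0% = DMSO treated cells and 100% = gossypol at 36 µM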
# Efflux pump inh – inhibitors of Candida efflux pumps in yeast, primary screen, S. cerevisiae, Nile Red, multiplex. 330,000 tested, 0.44% active. S. cerevisiae Candida pump triplex. inhibition, % at 10 µM. AID 485275, 2010;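 active means plate passing quality check with inhibition over a set limit, or well fluorescence over plate mean plus 4 SD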;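 further: Nile Red retained in pooled yeast measured as flow cytometry median fluorescence; 0% = buffer negative control and 100% = Enniatin B positive control; higher means more Nile Red kept so more efflux inhibition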
# NCOA3 inh – SRC3 coactivator transcriptional activity inhibitors, primary screen, cell-based, luminescence; inhibition, % at 3.6 µM; HEK293 GAL4-SRC3 luciferase reporter; Nuclear receptor coactivator 3 (Homo sapiens), Q9Y6Q9; 360,000 tested, 0.17% active;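 active means inhibition above a per-campaign cutoff, the mean of all compounds plus 3 SD, cut at about 60% in these data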;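 further: 0% = DMSO-treated cells and 100% = gossypol-treated cells at 36 µM; higher means less SRC3-driven luciferase light from the GAL4 reporter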
# NR5A2 inv ag – LRH-1 (NR5A2) inverse agonists, primary screen, cell-based, luminescence, HEK293T, StAR-luciferase reporter | LRH-1 transfected, 24 h | inhibition, % at 3.6 µM | 360,000 tested, 0.13% active;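 active means inhibition above the mean inhibition of all tested compounds plus 3 SD, cut at about 73% in these data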;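 further: 0% = DMSO wells and 100% = reporter-only cells lacking LRH-1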
# NCOA2 inhibitor – inhibition of GAL4-SRC2 driven luciferase reporter, primary screen, SRC2 inhibitor project, cell-based, luminescence | 370,000 tested, 0.17% active | AID 651957, 2012 | HEK293 GAL4-SRC2 luciferase reporter | inhibition, % at 9 µM;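 active means inhibition above the mean inhibition of all tested compounds plus 3 SD, set per campaign, cut at about 52% in these data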;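 further: 0% = DMSO treated cells and 100% = cells given Gossypol at 36 µM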
# COUP-TFII inh – NR2F2 transcriptional activity inhibitors, primary screen, cell-based, luciferase reporter, HEK293T, luminescence; COUP transcription factor 2 (Homo sapiens), P24468; HEK293T NGFI-A luciferase reporter; inhibition, % at 8.6 µM; 370,000 tested, 0.7% active;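 active means inhibition above a per-plate cutoff, mean inhibition of test wells between control levels plus 3 SD, cut at about 38% in these data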;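 further: cells cotransfected with COUP-TFII expression vector driving the NGFI-A reporter; 0% = median of COUP-TF2 test wells and 100% = reporter-only cells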
# Gal4-VP16 ctr – Gal4-VP16 luciferase reporter inhibitors, counter-screen for COUP-TFII antagonist project, cell-based, luminescence, HEK293. inhibition, % at 8.5 µM. shares compounds with COUP-TFII inh. 2,500 tested, 25% active. AID 687007, 2013; in the data active means inhibition above about 13%
# COUP-TFII conf – NR2F2 transcriptional activity inhibitors, confirmation, cell-based, luciferase reporter, HEK293, triplicate; shares compounds with COUP-TFII inh; HEK293 NGFI-A luciferase reporter, luminescence; inhibition, % at 8.5 µM; 2,500 tested, 45% active; AID 687008, 2013;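 active means mean inhibition over three repeats above a set limit taken from the earlier primary screen, cut at about 38% in these data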;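 further: 100% = cells given the luciferase reporter alone without the COUP-TF2 vector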
# Starred values were filed as active, the others as inactive; / = no result given. Only some compounds are listed: those with a hit (about 1.2% of all), similar ones and a draw of the others.
SMILES,SRC1 inh,Efflux pump inh,NCOA3 inh,NR5A2 inv ag,NCOA2 inhibitor,COUP-TFII inh,Gal4-VP16 ctr,COUP-TFII conf
Nc1cc2c(cc1Br)-c1ccc(F)cc1C2O (centres undefined),-25,/,-36,-23,-33,0,/,/
COc1ccc(-c2ccc3oc(-c4ccsc4)cc3c2)cc1,-4,0,-6,11,-5,-6,/,/
CC1CC(C)C(=O)C(C(CC2CC(=O)NC(=O)C2)OC(=O)CC(=O)c2ccccc2)C1 (centres undefined),80*,/,85*,98*,54*,71*,-19,50*
O=C(Nc1ccc(N2CCN(C(=O)c3ccccc3)CC2)c(Cl)c1)c1ccc(Br)o1,-1,0,-13,12,-14,40*,4,20
O=C(NNc1ccnc2cc(Cl)ccc12)C1CCCCC1,26,1,20,36,17,57*,13*,65*
C=CCn1c(NC(=O)c2ccco2)nc2ccccc21,17,0,5,15,9,-1,/,/
Cc1ccc(C(=O)N2CCN(c3ccc(F)cc3)CC2)cc1S(=O)(=O)N1CCCCC1,-10,0,30,11,8,49*,-4,26
COc1ccc(N2C(=O)C(OC(C)=O)C2c2ccc(C)cc2)cc1 (centres undefined),-30,0,13,5,5,4,/,/
O=C1C=CC2C3C(=O)N(c4ccccc4)C(=O)C3C1N2Cc1ccccc1 (centres undefined),22,/,13,24,75*,60*,17*,5
O=C(Nc1cc(Br)ccc1O)c1cc(-c2ccc3c(c2)OCO3)on1,-77,0,-19,-40,-59,-35,/,/
COc1cc(OC)cc(C(=O)OC/C(O)=C(\C#N)c2nc3ccccc3[nH]2)c1,2,0,8,11,-13,5,/,/
Cc1nc2ccc(NC(=O)c3cccs3)cc2c(=O)n1Cc1ccc(Cl)cc1,28,0,37,51,10,59*,8,46*
N#C/C(=C/c1ccc(Oc2ccc([N+](=O)[O-])cn2)cc1)C(=O)N1CCOCC1,10,0,24,7,-8,-21,/,/
O=C1C(N2CCOCC2)=C(n2nnc3ccccc32)C(=O)c2ccccc21,-20,0,25,20,58*,39*,19*,31
Cc1ccc(CN2CCN(Cc3ccc(-n4cccn4)cc3)CC2CCO)cc1 (centres undefined),-2,0,20,2,13,7,/,/
NC(=O)c1ccc(N2CCN(S(=O)(=O)c3cccs3)CC2)c([N+](=O)[O-])c1,16,0,34,48,-10,60*,5,56*
COc1cc(OC)cc(OCC(O)Cn2ccnc2C)c1 (centres undefined),-13,0,0,-1,-9,-2,/,/
Cc1ccc(/C=C2/SC(=S)N(CCCC(=O)Nc3ccc(O)cc3)C2=O)cc1,42,/,36,41,85*,70*,-78,-13
Cc1c(C(=O)N2CCN(Cc3ccc4c(c3)OCO4)CC2)sc2ncnc(N3CCN(c4ccccc4F)CC3)c12,26,0,29,22,31,46*,4,57*
COc1ccc(NC(=O)CCOc2cc(C)ccc2C)cc1S(=O)(=O)N1CCCCC1,7,0,-14,7,16,41*,-7,1
COc1ccc(N(C(=O)CNC(=O)c2ccco2)C(C(=O)NCC2CCCO2)c2ccccc2)cc1OC (centres undefined),4,0,-9,8,6,-18,/,/
Cc1ccc(CC(=O)Nc2ccncc2)cc1,0,0,4,46,17,55*,-9,24
